# The entries come from a sample that favours hits as a whole.
# Cruzain inh noDet – qHTS Assay for Promiscuous and Specific Inhibitors of Cruzain (without detergent); 2.3% of 200,000 active; Potency, µM, without a hit: max response, negative = inhibition, most hits filed as inhibitors; Cruzipain (Trypanosoma cruzi), P25779; purified cruzain, Z-FR-AMC fluorescence, no detergent; AID 1476, 2009;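 also: plate controls were enzyme without inhibitor for no effect and buffer without enzyme for full effect; nearly all actives have a fitted effect of over 40% in size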
# Target sequence (P25779 123-467 limits assumed): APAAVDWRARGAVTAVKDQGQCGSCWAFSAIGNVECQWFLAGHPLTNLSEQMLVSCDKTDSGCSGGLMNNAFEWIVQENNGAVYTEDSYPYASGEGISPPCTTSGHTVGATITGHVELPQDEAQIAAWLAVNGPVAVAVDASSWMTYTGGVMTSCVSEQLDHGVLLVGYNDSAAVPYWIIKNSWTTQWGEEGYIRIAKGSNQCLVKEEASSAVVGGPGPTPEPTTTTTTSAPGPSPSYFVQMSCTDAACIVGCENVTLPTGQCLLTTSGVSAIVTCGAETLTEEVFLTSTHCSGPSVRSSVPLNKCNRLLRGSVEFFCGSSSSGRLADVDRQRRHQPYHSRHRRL
#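 Purified cruzain at 1.5 nM, pre-incubated 15 min with compound at room temperature in 100 mM sodium acetate pH 5.5, 5 mM DTT, 0.00005% Triton X-100. Reaction started with 2 uM Z-FR-AMC; AMC fluorescence increase over 60 s gives rate.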
# Cruzain Triton – qHTS Assay for Promiscuous and Specific Inhibitors of Cruzain (with detergent); purified cruzain, Z-FR-AMC fluorescence, 0.01% Triton; Potency, µM, inactives show max response, negative = inhibition, actives largely listed as inhibitors; 0.43% of 200,000 active;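 also: plate controls were neutral wells for no effect and buffer without enzyme for full effect; nearly all actives have a fitted effect of over 40% in size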
#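 Cruzain (1.5 nM) preincubated 15 min at RT with compound in 100 mM sodium acetate pH 5.5, 5 mM DTT, 0.01% Triton X-100. Reaction started with 2 uM Z-FR-AMC; AMC fluorescence (ex 360/em 450 nm) change over 60 s gave rate.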
# NS1 function inh – qHTS Assay for Inhibitors of Influenza NS1 Protein Function. Potency, µM (top dose mostly 46.1 µM), for the others: at the top dose activity, positive = more growth. 0.4% of 270,000 active; calls by dose curve; also: actives are rising curves; nearly all actives have a fitted effect of over 50% in size
#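 In this qHTS, NS1 from influenza A is expressed in budding yeast, where it slows growth. Cells are switched from glucose to 2% galactose medium (pH 6.0, -URA), treated with compound, and growth recovery is read at OD600.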
# The depositor's hits bear a star; ? = inconclusive; . = no result shown. Unless noted, calls follow the shape of the dose curve; as a rule, active = well fitted curve in the direction sought with a large enough effect; inconclusive = small, poorly fitted or top-dose-only effect, or another doubt; inactive = no such curve, though single readings can be large; an effect the other way counts as inactive or inconclusive. Potency is read from the fitted curve at half-maximal effect.
SMILES,Cruzain inh noDet,Cruzain Triton,NS1 function inh
COc1ccc2cc(C(=O)NCc3ccc4c(c3)CCN4C(=O)c3ccc(F)cc3)[nH]c2c1,25µM*,-1%,.
C[C@@H]1O[C@@H](O)[C@@H](O)[C@H](O)[C@H]1O,4%,-1%,-3%
CC(/C=N/NC(=S)Nc1cccc(S(=O)(=O)N(C)C)c1)c1ccccc1 (stereo not given),-28%,-3%,-15%
Cc1ccc(-c2cn(-c3cccc(Cl)c3)c(S(=O)(=O)CC(=O)Nc3cccc(C)c3)n2)cc1,16µM*,-21%,.
Cc1cccc(NC(=S)NNc2cccc(Cl)c2)c1,.,.,-16%
COc1ccc2c(c1)C(=O)[C@H](OC(=O)NS(=O)(=O)c1ccc(C)cc1)[C@@H](c1ccc(OC)c(Br)c1)O2,0%,-1%,.
CC1=C(C(=O)Nc2ccc(C)cc2C)C(c2ccccc2C)n2ncnc2N1 (stereo not given),-11%,-1%,.
COc1ccc(/C=C\c2onc(C)c2S(=O)(=O)N2CCC(C(=O)Nc3cccc(C)c3C)CC2)cc1,-20%,-3%,.
COc1ccc(-c2cc(-c3cccs3)c(C#N)c(SCC(=O)NCc3ccccc3OC)n2)cc1,?,6%,-6%
Cc1ccc(OCc2nc3ccccc3n2Cc2ccccc2Cl)cc1,-5%,-8%,.
C=CCOC(=O)N[C@@H](CC(C)C)/C(C(=O)OC)=C(\C)NCc1ccccc1,-13%,5%,.
CC/C(=N\NC(=O)c1ccc2c(c1)OCO2)c1ccccc1,.,.,-4%
CCc1ccccc1Nc1nn2c(=O)c3ccc(C(=O)NCc4ccccc4OC)cc3nc2s1,13µM*,-4%,.
Cc1nn(CC(=O)Nc2ccc3c(c2)nc2n3CCOC2)c(=O)c2ccccc12,1%,3%,-1%
COc1ccc(NC(=O)NCCC2=CCCCC2)cc1,.,.,-7%
COc1ccc(-c2cc(=O)oc3c4c(ccc23)OCN(Cc2ccccc2)C4)cc1,25µM*,-25%,.
NS(=O)(=O)c1ccc(N/N=C2/CCCc3ccccc32)c([N+](=O)[O-])c1,.,.,-1%
COc1ccc(CCn2c(SCC(=O)Nc3cc(C)on3)nc3ccccc3c2=O)cc1OC,7%,5%,0%
COc1ccc(-c2nc3cnc(N4CCOCC4)nc3n(CCc3ccccc3)c2=O)cc1,5%,0%,.
Cc1nc(C)c(CCNC(=O)c2ccccc2)s1,?,28µM*,6%
Cc1ccc(C)c(CN2C(=O)c3ccccc3S(=O)(=O)c3ccc(C(=O)N4CCCC4)cc32)c1,?,-2%,.
Cc1ccc(NC(=O)CN2C(=O)C3(SCC(=O)N3c3cccc(Cl)c3)c3ccccc32)cc1C (stereo not given),20µM*,-5%,.
CCc1c(C)sc(NC(=O)CCc2ccc(OC)cc2)c1C(N)=O,1%,-1%,0%
CCc1ccc2[nH]c3nc(SCC(=O)NNC(=O)c4ccc(C(C)(C)C)cc4)nnc3c2c1,4µM*,0%,11%
Cc1cc(C(=O)CSc2nnc(-c3ccco3)o2)c(C)n1Cc1ccco1,16%,-2%,2%
SMILES,Cruzain inh noDet,Cruzain Triton,NS1 function inh
O=C(COC(=O)c1n[nH]c2ccccc12)Nc1ccc(S(=O)(=O)N2CCCC2)cc1,-17%,1%,0%
Cc1cccc(NC(=O)CS(=O)(=O)c2nc(-c3ccccc3)cn2-c2cccc(Cl)c2)c1C,10µM*,-23%,.
Cc1ccc(S(=O)(=O)Oc2cc(S(=O)(=O)O)cc3cc(S(=O)(=O)O)cc(N)c23)cc1,4%,2%,-3%
CCC(C)(C)C(=O)Nc1ncc(S(=O)(=O)c2ccc([N+](=O)[O-])cc2)s1,-10%,-12%,7%
COc1cc(OC)cc(-c2nc3ccccc3c(=O)n2OC(=O)c2ccccc2C)c1,-4%,-5%,-1%
CCN(C(=O)COC(=O)CNC(=O)c1ccc(C)c(C)c1)C1CCS(=O)(=O)C1 (stereo not given),16µM*,25µM*,-1%
Cc1ccc(-c2cc(-c3ccccc3)c3c(N)c(S(C)(=O)=O)sc3n2)cc1,?,-8%,17%
CC(C)n1c(O)c(/C=C2\C=NN=C2c2ccccc2)sc1=S,.,.,6%
O=C(Nc1nnc(CCS(=O)(=O)c2ccc3ccccc3c2)s1)c1ccc([N+](=O)[O-])cc1,13µM*,-1%,-9%
COc1cccc(-n2c(/C=C/c3ccccc3O)nc3ccccc3c2=O)c1,20µM*,-8%,.
Oc1cc(Cl)cc(Cl)c1,-9%,-2%,.
COc1ccc(-c2nn(-c3ccccc3)cc2/C=N/n2cnnc2)cc1OC,?,-8%,-7%
COc1ccccc1/C=C(/CC(=O)NCc1ccc(F)cc1)c1nc2ccccc2s1,16µM*,-7%,19%
CCOc1ccc(/C=C2/SC(=S)N(n3c(C)ccc3C)C2=O)cc1,-41%,-6%,5%
CCN(CC)S(=O)(=O)c1ccc(C(=O)NCc2ccc3[nH]c4c(c3c2)CCCC4)cc1,?,-3%,?
CCCCNC(=O)C1=C(N)C(C(=O)Nc2ccc(C)c(S(=O)(=O)N3CCCCC3)c2)SC1=Nc1ccc(C)cc1C (stereo not given),7.9µM*,7%,?
O=C(CSc1nnc(-c2c[nH]c3ccccc23)o1)c1ccc(-c2ccccc2)cc1,5µM*,-1%,?
O=C(Nc1ccc(F)cc1)Nc1ccc(N2CCCC2)c(S(=O)(=O)Nc2ccccc2Cl)c1,3.2µM*,-1%,23%
Cc1cccc(-c2nnc(NC(=O)c3cccs3)s2)c1,16µM*,0%,2%
CCOC(=O)C1=C(C)N=C2SC(C(=O)OC)=CC(=O)N2C1c1ccc(F)cc1 (stereo not given),?,-20%,?
CCOC(=O)c1c(NC(=O)CSc2nc3cc(Cl)ccc3s2)sc(C(C)=O)c1C,16µM*,-6%,15%
CCOC(=O)c1cccc(NC(=O)c2cc(S(=O)(=O)N3CCCCCC3)cn2C)c1,1%,-10%,.
CCCCN(C)CCNC(=O)C1CCN(c2nc3ccc(CC)cc3s2)CC1,3%,-6%,.
CCOc1ccc(Nc2nn(-c3ccc(OC(F)(F)F)cc3)nc2C(C)=O)cc1,-3%,-1%,.
Cc1cc(C)cc(Nc2cc(=O)n(C3CCCCC3)c(=O)[nH]2)c1,-17%,2%,7%
SMILES,Cruzain inh noDet,Cruzain Triton,NS1 function inh
COc1ccc(N2C(=O)CS(=O)(=O)C23C(=O)N(Cc2c(F)cccc2Cl)c2ccccc23)cc1 (stereo not given),7.9µM*,-3%,.
O=C1NC(=O)c2cc(Nc3ccccc3)c(Nc3ccccc3)cc21,20µM*,-6%,?
CCOC(=O)C1=C(CS(=O)(=O)c2ccc(C)cc2)NC(=O)NC1c1ccc(C(C)C)cc1 (stereo not given),9%,-10%,.
COc1ccc(COc2cccnc2N)cc1,.,.,-2%
O=C(N/N=C/c1cn(-c2ccccc2)nc1-c1cc2ccccc2o1)c1ccncc1,24%,-11%,4%
COc1ccc2c(c1)c(=O)c(C(=O)c1ccc(C)cc1)cn2Cc1ccccc1F,-18%,-9%,.
Cc1ccccc1C(=O)OCc1cc(=O)n2nc(C(C)C)sc2n1,2%,-3%,.
Nc1ccccc1O.O.O=C(O)[C@H]1[O][Sb][O][C@H]1C(=O)O,-2%,1%,-3%
Cc1nc2c(c(C)c1CCC(=O)N1CCN(c3ccccc3)CC1)c(=O)n(C)c(=O)n2C,-2%,0%,.

# Assay outcomes as filed in PubChem.
